# Most compounds without a hit are left out; they make up all but 3.5% or so of the library.
# Myeloid diff 2 – myeloid differentiation induction; ER-HoxA9 myeloid progenitors, lysozyme-GFP differentiation, flow cytometry; calls only at 10 µM; 1% of 360,000 active; AID 624256;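 active = normalized GFP-positive differentiation at or above the plate's own cutoff, the solvent-only control mean plus 3 SD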;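 also: cells exposed to compound for four days before flow analysis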
# M1 ag – activates human CHRM1 receptor. activation, % at 3 µM. 0.33% of 360,000 active. CHO-K1 hM1, Fluo-8 calcium fluorescence, agonist mode; 0% DMSO, 100% acetylcholine EC100. P11229;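 active = activation above the run's mean compound activation plus 3 SD, cut at about 16% in these data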;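 also: peak over basal fluorescence ratio within a 140 s kinetic read after compound addition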
# Target sequence (P11229 whole entry, looked up): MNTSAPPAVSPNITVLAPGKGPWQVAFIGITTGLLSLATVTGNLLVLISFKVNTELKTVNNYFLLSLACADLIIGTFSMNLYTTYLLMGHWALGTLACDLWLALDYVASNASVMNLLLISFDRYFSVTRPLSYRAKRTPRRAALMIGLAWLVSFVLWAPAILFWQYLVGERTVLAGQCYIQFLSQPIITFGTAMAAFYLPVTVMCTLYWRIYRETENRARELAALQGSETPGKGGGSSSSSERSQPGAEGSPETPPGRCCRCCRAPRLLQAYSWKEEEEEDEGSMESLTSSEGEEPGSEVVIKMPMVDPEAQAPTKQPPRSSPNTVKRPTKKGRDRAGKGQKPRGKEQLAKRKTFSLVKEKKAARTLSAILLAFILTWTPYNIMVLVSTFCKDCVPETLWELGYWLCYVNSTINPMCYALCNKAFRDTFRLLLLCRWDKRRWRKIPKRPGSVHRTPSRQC
# M1 PAM – positive allosteric modulators of human M1 muscarinic receptor; activation, % at 3 µM; 0.088% of 360,000 active; P11229; CHO-K1 hM1, Fluo-8 calcium fluorescence, ACh EC20; 0% = ACh EC20, 100% = maximal ACh; in the data active = activation above about 19%, passing the limit was not always enough
# CHRM1 antagonist – blocks human M1 muscarinic receptor. P11229. CHO-K1 hM1, Fluo-8 calcium fluorescence, ACh EC80 antagonist. inhibition, % at 3 µM. 1.3% of 360,000 active. AID 588852;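 active = percent inhibition above its own plate's cutoff, namely the mean of that plate's compound wells plus 3 SD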;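 also: peak over basal fluorescence ratio during 140 s after agonist addition; 0% = ACh EC80 plus DMSO and 100% = DMSO alone without agonist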
# SKN-1 block – blocks SKN-1 activity in C. elegans; C. elegans VP596 Pgst-4::GFP/RFP ratio, acrylamide-induced, 24 h; inhibition, % at 21.8 µM; 0.49% of 360,000 active; AID 624304;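 active = interference check ratio from 0.5 to 1.5 plus GFP to RFP signal ratio inhibition reaching or exceeding a fixed threshold, cut at about 30% in these data, passing the limit was not always enough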
# ATG4B inhibitor – inhibitors of human ATG4B cysteine protease | 0.51% of 340,000 active | ATG4B cleavage of LC3-PLA2, NBD-HPC fluorescence, 1 h | inhibition, % at 8.33 µM | Q9Y4P1; in the data active = inhibition above about 40%
# An asterisk follows results filed as active; i = inactive; ? = inconclusive; nt = no result given; + = active, no number.
SMILES,Myeloid diff 2,M1 ag,M1 PAM,CHRM1 antagonist,SKN-1 block,ATG4B inhibitor
C[N+]1(C)CCC(=C(c2ccccc2)c2ccccc2)CC1,i,-7,-25,98*,5,-5
COC(=O)C(CCC(=O)CN1C(=O)c2ccccc2C1=O)N1C(=O)c2ccccc2C1=O (stereo not given),i,-1,7,-9,8,nt
CN(C)c1ccc(/C=N/NC2=NS(=O)(=O)c3ccccc32)cc1,i,-4,4,-1,39*,-6
Cc1ccc(SC(C)C(=O)Nc2ccccc2-c2ccccc2)cc1 (stereo not given),i,-10,0,-12,14,31
COc1cccc(S(=O)(=O)N(C)C[C@H]2OCc3cn(nn3)CCCC(=O)N([C@H](C)CO)C[C@@H]2C)c1,i,-7,4,-5,15,nt
CSC1=NSC2=NC(=O)/C(=C\c3cccs3)C(=N)N12,i,-6,3,0,7,-7
CCOc1ccc(Nc2ccc([N+](=O)[O-])c3nonc23)cc1,i,-5,-11,2,37*,4
Cc1ccc(S(=O)(=O)NC2CCC(C(=O)O)CC2)cc1 (stereo not given),+,-1,5,-1,-10,-4
O=C(/C(=C/c1ccc(Cl)cc1)c1nc2ccccc2[nH]1)c1cccs1,?,-11,-36,94*,7,-3
CCOC(=O)c1c(-c2ccc(C)cc2)csc1NC(=O)/C(C#N)=C/c1ccc(O)c(OC)c1,+,-2,6,3,3,-8
C[N+]1(CC2COC3(CCCCC3)O2)CCCC1 (stereo not given),i,-8,-15,13,12,-3
Cc1cccc(OCC(=O)OCC(=O)NCC2CCCO2)c1C (stereo not given),i,-1,8,-7,3,-6
Cc1ccc(Cn2cnc3c(cnn3C(C)(C)C)c2=O)cc1,i,0,1,1,-3,1
COc1ccc(OC(C)C(=O)Nc2ccc([N+](=O)[O-])cc2)cc1 (stereo not given),i,-4,8,-8,3,-3
COc1ccc2c(CC(=O)N3CCN(S(=O)(=O)c4ccc(F)cc4)CC3)coc2c1,+,-5,-6,10,10,-7
CCN(CC)C(=O)C1CCN(S(=O)(=O)c2ccc3c(c2)CCCN3C(=O)C2CCC2)CC1,i,-2,8,-17,-2,-3
CN(C)c1ccc(/C=C/c2ccc3ccccc3n2)cc1,i,8,-6,14,58*,-5
CCOc1ccc(N=Cc2ccc([N+](=O)[O-])cc2)c(O)c1,i,-3,-3,8,21,nt
COc1ccc(S(=O)(=O)NNS(=O)(=O)c2ccc(OC)c(OC)c2)cc1OC,i,-5,4,1,13,nt
COCCNC(=O)C1CCCN(C(=O)c2ccc(OC)c(F)c2)CC1 (stereo not given),i,-2,13,-16,9,nt
COc1cccc(N2CCN(c3ccc4nnc(CCC(=O)Nc5ccccn5)n4n3)CC2)c1,i,-2,1,15,28,-8
COc1ccc(COC(=O)C2=C(C)NC(=O)NC2c2ccc(OC)cc2)cc1 (stereo not given),i,-5,6,-12,-3,-1
CC(C)(C)OC(=O)NCCCCCNC(=O)c1nc[nH]c1C(=O)NCCCCCNC(=O)OC(C)(C)C,i,-1,-23,44*,2,-7
Cn1nccc1C(=O)N1CCC(Cc2ccccc2)CC1,i,0,-1,-18,38*,3
O=C(NCc1ccccn1)c1[nH]c(C(F)(F)F)nc1-c1ccccc1,i,1,2,-27,7,nt
O=C(NN1CCOCC1)c1cccc(Cl)c1,i,-1,4,0,-5,2
COc1ccc(CN2CCC[C@]3(N[C@H](c4ccccc4)[C@@H]4C(=O)N(Cc5ccccc5)C(=O)[C@@H]43)C2=O)cc1,i,-3,-4,-3,2,nt
CC(=O)N[C@@H](Cc1c[nH]c2ccccc12)C(=O)OCC(=O)Nc1ccc(S(=O)(=O)N(C)C)cc1,i,-4,6,-11,0,-6
CCC[C@@H](CN1CCC[C@H]1CN1C(N)=NC[C@H]1CC(C)C)N1C[C@@H]([C@H](C)CC)N(CCc2ccc(Cl)c(Cl)c2)C1=N,i,-11,-29,38*,-9,8

# Screens: PubChem, several laboratories
